# This is part of a sample that, as a whole, favours compounds with a hit. Of some 83,000 tested, about 20% had one in any assay.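 48-hour exposure, single concentration, 96-well plates; percent growth endpoint where 0 means no net growth. Active: below 10.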 A number with no mark means an inactive call. Activity calls are given as the source filed them.
# Experiments:
# Assay in all cases: NCI-60 one-dose screen, 48 h (100 = growth as untreated, 0 = no growth, -100 = all killed)
# Conditions in all cases: 10 µM unless noted
# DU-145 prostate = test system: DU-145 prostate
# K-562 leukemia = test system: K-562 leukemia
# MALME-3M melanoma = test system: MALME-3M melanoma
# MDA-MB-231 breast = test system: MDA-MB-231 breast
# RXF 393 renal = test system: RXF 393 renal
# SF-268 CNS = test system: SF-268 CNS
# SF-295 CNS = test system: SF-295 CNS
# SF-539 CNS = test system: SF-539 CNS
# UACC-257 melanoma = test system: UACC-257 melanoma
# M14 melanoma = test system: M14 melanoma
# HCT-15 colon = test system: HCT-15 colon
# HT29 colon = test system: HT29 colon
# SNB-75 CNS = test system: SNB-75 CNS
# SNB-19 CNS = test system: SNB-19 CNS
# U251 CNS = test system: U251 CNS
# PC-3 prostate = test system: PC-3 prostate
# UACC-62 melanoma = test system: UACC-62 melanoma
# LOX IMVI melanoma = test system: LOX IMVI melanoma
# SK-MEL-28 melanoma = test system: SK-MEL-28 melanoma
# SK-MEL-5 melanoma = test system: SK-MEL-5 melanoma
SMILES,growth (DU-145 prostate),growth (K-562 leukemia),growth (MALME-3M melanoma),growth (MDA-MB-231 breast),growth (RXF 393 renal),growth (SF-268 CNS),growth (SF-295 CNS),growth (SF-539 CNS),growth (UACC-257 melanoma),growth (M14 melanoma) [%],growth (HCT-15 colon),growth (HT29 colon),growth (SNB-75 CNS),growth (SNB-19 CNS) [%],growth (U251 CNS),growth (PC-3 prostate),growth (UACC-62 melanoma),growth (LOX IMVI melanoma),growth (SK-MEL-28 melanoma),growth (SK-MEL-5 melanoma)
O=C(NC(CSSCC(NC(=O)c1ccccc1)C(=O)O)C(=O)O)c1ccccc1 (stereo unspecified),114%,96%,109%,110%,116%,99.4%,106%,102%,102%,98.9,99.8%,103%,102%,107,104%,95.8%,99.6%,95.7%,118%,
COc1ccc(CNC(=O)C(O)C(Cc2ccccc2)NC(=O)c2[nH]c3ccccc3c(=O)c2C)cc1OC (stereo unspecified),113%,102%,111%,103%,111%,102%,99.7%,107%,105%,106,101%,100%,107%,100,101%,102%,103%,104%,109%,
COC(=O)[C@]12CC[C@@H](C)[C@H](C)[C@@H]1C1=CC[C@@H]3[C@@]4(C)C(C=O)=C[C@@](C)(COC(C)=O)[C@@H]4[C@H](O)C[C@@]3(C)[C@]1(C)CC2,-73.1% (active),4.82% (active),-79.2% (active),-39.2% (active),-82% (active),1.2% (active),-30% (active),-55.4% (active),-58.6% (active),,-62.7% (active),-52.8% (active),-9.48% (active),29.4,-46.7% (active),8.44% (active),-46.7% (active),-99.1% (active),-52.6% (active),-93.3% (active)
O=C1/C(=C/c2ccc(F)cc2)C=C(c2ccccc2)N1CCc1ccccc1,81.6%,71.4%,39.1%,57.5%,56.2%,74.2%,35.9%,79.5%,38.6%,,77.9%,63.2%,-10.5% (active),45.1,46.9%,51.2%,50.1%,70.7%,72.6%,73%
CN(C)c1ccc(-c2cc(-c3ccc(Nc4nc(Nc5ccc(Cl)cc5)nc(Nc5ccc(Cl)cc5)n4)cc3)no2)cc1,47.7%,24.8%,54%,35.6%,-42.1% (active),45%,-16.8% (active),46.1%,65.7%,,39%,33.9%,19.6%,65.7,27.4%,6.65% (active),66.2%,29%,31.3%,34.5%
COC(=O)c1ccc(CSc2nnc(-c3c(C)nc4ccc(C)cn34)o2)cc1,106%,82.6%,111%,84.1%,97%,102%,105%,103%,116%,,104%,111%,85.9%,94.2,99.2%,106%,89.2%,94.2%,103%,
O=C(O)CN1C(=O)CCC1=O,109%,111%,104%,90.7%,111%,99.8%,99.1%,99%,104%,,103%,90.6%,95.3%,108,105%,108%,108%,102%,107%,103%
Cc1ccc(-n2c(-c3ccccc3)c(-c3ccccc3)c3c(SCC(=O)n4[nH]c(N)cc4=O)ncnc32)cc1,108%,77.1%,97.6%,83.3%,96.6%,107%,89.3%,96%,94.1%,,101%,94%,97.1%,91.8,87%,79.4%,77.4%,97.7%,101%,87.3%

# Reference: PubChem BioAssay (NCI)
